Compound activity: PubChem, National Center for Advancing Translational Sciences (NCATS)
Pf growth 96h – inhibits malaria parasite growth, 96 h; P. falciparum luciferase reporter growth, 96 h; Potency, µM (series often up to 28.7 µM), hits mostly inhibitors; 320,000 compounds, 6.9% hits; AID 504834
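Two-generation exposure (96 h) targets delayed-death phenotype. Reporter parasites carrying integrated firefly luciferase, in red cells at 2% hematocrit and 0.05% parasitemia final, kept at 37 C, 5% CO2; luminescence loss indicates inhibition.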
LmPK inhibitor – LmPK (Leishmania mexicana) enzyme inhibition | purified LmPK, Kinase-Glo ATP luminescence, 1 h | Potency, µM (top dose mostly 57.5 µM), actives largely listed as inhibitors | AID 1721 | 290,000 compounds, 0.37% hits
Target sequence (Q27686 whole entry, looked up): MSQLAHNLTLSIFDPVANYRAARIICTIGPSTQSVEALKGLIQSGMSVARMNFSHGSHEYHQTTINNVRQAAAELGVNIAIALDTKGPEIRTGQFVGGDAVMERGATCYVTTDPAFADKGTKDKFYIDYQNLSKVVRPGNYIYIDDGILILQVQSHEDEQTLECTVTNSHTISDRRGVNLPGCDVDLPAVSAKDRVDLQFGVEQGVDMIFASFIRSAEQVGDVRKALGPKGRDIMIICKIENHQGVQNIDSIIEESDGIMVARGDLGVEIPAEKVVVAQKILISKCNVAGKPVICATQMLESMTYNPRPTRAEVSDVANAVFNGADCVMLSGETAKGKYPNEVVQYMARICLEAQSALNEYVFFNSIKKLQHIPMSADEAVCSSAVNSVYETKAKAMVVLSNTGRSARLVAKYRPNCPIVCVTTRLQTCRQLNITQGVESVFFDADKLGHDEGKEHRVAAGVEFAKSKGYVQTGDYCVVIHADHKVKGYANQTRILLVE
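In 50 mM imidazole pH 7.2 with 7 mM MgCl2, LmPK (0.1 nM) turned over PEP (0.5 mM) and ADP (0.1 mM) for 1 h at room temperature. Luciferase read-out of ATP.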
CHX counter – counter-screen hit for Shiga toxin inhibitors, cycloheximide; cell reporter, cycloheximide protein synthesis inhibition counterscreen; max response, %; 300,000 compounds, 12% hits; in the data active = max response mostly above about 13%, no sharp cut-off; inactive = mostly below about 14%; note: read at 38.3 µM for the half of the compounds with a filed dose
Shiga toxin inh – blocks Shiga toxin action in Vero cells | inhibition, % at 38.7 µM | 290,000 compounds, 9.2% hits | Vero cells, Shiga toxin protein synthesis inhibition reporter; in the data active = inhibition mostly above about 28%, no sharp cut-off; inactive = mostly below about 43%
Pf growth 48h – inhibits P. falciparum growth in the first generation, 48 h | P. falciparum luciferase growth in erythrocytes, 48 h | Potency, µM (highest dose often 28.7 µM), actives largely listed as inhibitors | 310,000 compounds, 5.9% hits
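Here the parasites carry a stable luciferase gene and grow inside erythrocytes in Albumax-based RPMI medium with compound for one erythrocytic cycle. Activity is scored as loss of luminescent signal.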
Hits are given with their value; – = inactive; ? = inconclusive; · = not tested or not shown; [ ] = another dose, or the depositor's remark. A selection: hits, their analogues and other compounds. The true share with any hit is near 22%. Unless noted, calls come from the whole dose curve; as a rule, active = well fitted inhibition curve with a large enough effect; inconclusive = small, poorly fitted or top-dose-only effect, or another doubt; inactive = no such curve, though single readings can be large or run the other way.

SMILES | Pf growth 96h | LmPK inhibitor | CHX counter | Shiga toxin inh | Pf growth 48h
Oc1cccc(-c2nc3ccccc3s2)c1 | – | – | 24 | 43 | –
O=S(=O)(Nc1ccc2c(c1)OCCO2)c1cccc2nsnc12 | ? | – | 48.6 | 77.3 | ·
Cc1cccc(OCc2nnc(SCc3nc4ccccc4c(=O)[nH]3)o2)c1 | · | – | – | – | –
COCc1c(C(=O)NCc2ccccc2CN2CCCC2)oc2ccccc12 | 9.3µM | · | · | · | ?
O=[N+]([O-])c1ccc(Nc2nc(N/N=C\c3ccc4c(c3)OCO4)nc(N3CCCCC3)n2)cc1 | 2.6µM | – | – | – | 2.1µM
COc1ccccc1N1CCN(C2CCCN(C(=O)c3cc(C4CC4)on3)C2)CC1 (stereo not given) | – | – | – | – | –
CCOc1cc(C)ccc1OCc1nnc(SCC(=O)c2cccc([N+](=O)[O-])c2)n1C | 12µM | – | – | – | ?
CCC(=O)Nc1cccc2cccnc12 | – | – | – | – | –
CC(=O)NCCn1c(SCc2cccc([N+](=O)[O-])c2)nc2ccccc2c1=O | – | – | – | – | –
O=C1/C(=C/c2ccncc2)Cc2ccccc21 | – | · | · | · | –
CC(=O)OC1C=C[C@@H](OC(C)=O)C1 (stereo not given in full) | · | · | – | – | ·
CC(=O)C1=C(C)Nc2ncnn2C1c1ccc(Br)cc1 (stereo not given) | – | – | – | – | –
Cc1ccc(C)c2c1c1ccccc1n2C | – | – | 20 | – | –
CCOC(=O)c1c(CN(C)C)n(-c2ccc(C)cc2)c2cc(Br)c(O)cc12 | 0.33µM | – | – | – | 0.74µM
O=C(CCCCCCC(=O)c1ccccc1)c1ccccc1 | ? | – | – | – | –
COc1cc(C(=O)OCC(=O)NC2CCCC2)cc(OC)c1OC | – | – | – | – | –
COCCCN(C(=O)c1ccccc1F)c1nc(-c2ccc(OC)cc2)cs1 | – | – | – | – | ?
O=C(Nc1ccc(N2CCOCC2)cc1)c1ccncc1 | ? | – | 13.6 | 32.3 | –
COc1ccc(C(=O)Nc2cc3c(cc2N2CCCCC2)n(C)c(=O)n3C)cc1OC | ? | – | – | – | ?
CCN(CC1CCCO1)C(=O)c1cc(COc2ccc(OC)cc2Cl)on1 (stereo not given) | ? | – | 16 | – | –
CC1CCCCC1N(C)C1CCN(C(=O)CNC(=O)/C=C/c2cccc(Cl)c2)CC1 (stereo not given) | – | – | – | – | ?
Cc1cccc(-n2cnc3cc(C(=O)N4CCCCC4)ccc32)c1 | · | – | 41 | 100 | –
Cc1ccc(CSCC(=O)Nc2ccc(N3CCOCC3)cc2N2CCOCC2)cc1 | ? | · | · | · | 5.2µM
Cc1ccc(S(=O)(=O)Nc2ccc(=O)n(Cc3ccc(Cl)c(Cl)c3)c2)cc1 | – | – | – | – | ?
CC(=O)c1cc2c(C)c(C(=O)c3ccccc3)oc2cc1O | – | – | 45 | 79 | –
SMILES | Pf growth 96h | LmPK inhibitor | CHX counter | Shiga toxin inh | Pf growth 48h
O=C1C2C3C=CC(CC3)C2C(=O)N1/N=C/c1c[nH]c2ccccc12 (stereo not given) | – | – | 52 | 125 | –
COc1ccc(S(=O)(=O)N2CC(=O)Nc3ccccc32)cc1 | ? | – | – | – | –
CCC1CCCCN1C(=O)COC(=O)c1cc(Br)ccc1Cl (stereo not given) | – | – | – | – | –
NC(=O)c1cccnc1Oc1ccccc1 | – | – | – | – | –
O=C1C2C3C=CC(C4CC34)C2C(=O)N1/N=C/c1cccs1 (stereo not given) | – | – | 51 | 49 | –
COC(=O)c1ccccc1NC(=O)CN1C(=O)C2CCCN2c2ncc(Cl)cc21 (stereo not given) | – | – | – | – | 2.9µM
O=[N+]([O-])c1ccccc1/C=C\C=N\N1CCN(c2ccccc2)CC1 | ? | – | 25 | – | –
CC(=O)Nc1ccc(C(=O)CSc2nnnn2C2CCCC2)cc1 | – | – | 15 | – | –
Cc1c(Cl)cccc1NC(=O)c1ccco1 | ? | – | – | · | –
